Screening data deposited in PubChem BioAssay by National Center for Advancing Translational Sciences (NCATS).
SARS PLP yeast – SARS-CoV PLP inhibition in yeast; S. cerevisiae expressing SARS-CoV PLpro, growth rescue; Potency, µM (doses to about 32.9 µM), without a hit: at the highest dose activity, positive = growth rescue, usual class: activators; hit rate 0.19% among 330,000; calls by dose curve; further: 0% is about no effect; nearly all actives have a fitted effect of over 55% in size
Sm TGR block – inhibitors of Schistosoma mansoni thioredoxin glutathione reductase | Potency, µM (doses to about 114 µM), for inactives: top-dose activity change, negative = inhibition, usual class: inhibitors | AID 485364 | Q962Y6 | hit rate 3% among 360,000 | purified TGR, DTNB reduction, TNB absorbance 405 nm; further: on the % scale 0 is the no-effect control and ±100 the full control effect; nearly all actives have a fitted effect of over 60% in size
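Kinetic colorimetric format: TGR-catalysed, NADPH-driven DTNB reduction monitored via TNB absorbance. Enzyme dispensed at 20 nM; compound exposure 15 min at room temperature before reaction start.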
Pf growth 48h – inhibits P. falciparum growth in the first generation, 48 h. P. falciparum luciferase growth in erythrocytes, 48 h. Potency, µM (doses to about 28.7 µM), for the others: top-dose activity change, negative = inhibition, usual class: inhibitors. hit rate 5.9% among 310,000; further: on the % scale 0 is the no-effect control and ±100 the full control effect
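Growth was read as firefly luciferase luminescence after a 48 h, 37 C, 5% CO2 exposure of compounds to reporter-bearing P. falciparum cultures (0.1% parasitemia, 2% hematocrit final) in Albumax-supplemented RPMI 1640.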
Pf growth 96h – P. falciparum growth inhibition at 96 hour, primary screen for plastid delayed-death inhibitors. P. falciparum luciferase reporter growth, 96 h. Potency, µM (titrated, usually from 28.7 µM), for the others: at the top dose activity change, negative = inhibition, hits mostly inhibitors. hit rate 6.9% among 320,000. AID 504834; further: on the % scale 0 is the no-effect control and ±100 the full control effect
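Infected RBCs, 2% Hct / 0.05% parasitemia final; luciferase-reporter P. falciparum; cpd 96 h, 37 C, 5% CO2; luciferase detection reagent; luminescence.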
The depositor's hits bear a star; ? = inconclusive; . = not tested or not shown. An excerpt weighted towards active compounds, which were near 12% of everything screened. Unless noted, the call rests on the fitted dose curve; in most records, active means well fitted curve in the direction sought with a large enough effect; inconclusive means small, poorly fitted or top-dose-only effect, or another doubt; inactive means no such curve, though single readings can be large; an effect the other way counts as inactive or inconclusive. Potency means the concentration at half of the fitted maximal effect.

SMILES	SARS PLP yeast	Sm TGR block	Pf growth 48h	Pf growth 96h
Cc1ccc(S(=O)(=O)Cc2ccc(C(=O)NCc3ccc4c(c3)OCO4)o2)cc1	6.4%	25.1µM*	4.8%	?
Cc1cnc(CN(C)C(=O)c2cc(COc3c(F)cccc3F)on2)[nH]1	0.0%	13.9%	4.15µM*	-27.3%
CC(C)=CCCC1(C)C=Cc2c(c(C)cc3c2[nH]c2cc(O)ccc23)O1 (centres undefined)	-3.9%	0.2%	10.4µM*	-16.3%
COCCCNC(=O)CCc1c(C)nc2nc(-c3cc(OC)cc(OC)c3)nn2c1C	.	-4.6%	.	.
CSc1ccc(Cl)c(C(=O)Nc2ccc(Cl)cn2)c1	-0.7%	-3.9%	11.4%	7.38µM*
COc1cc(C2NCC(c3ccc(Cl)cc3Cl)c3c2[nH]c2ccccc32)cc(OC)c1OC (centres undefined)	-16.0%	0.2%	13.1µM*	11.7µM*
Cc1cccc(NC2=C(Cl)C(=O)OC2OC(=O)c2ccco2)c1 (centres undefined)	1.4%	14.1µM*	1.0%	?
CCn1nnc2cc(C(=O)NCCc3ccccc3F)ccc21	0.0%	3.5%	201.2%	-9.8%
CC1CCN(S(=O)(=O)c2ccc3c(c2)oc(=O)n3CC(=O)NCc2ccc(F)cc2)CC1	.	-0.3%	.	.
CCOC(=O)N1CCN(c2c(NCc3ccc(F)cc3)c(=O)c2=O)CC1	0.1%	10.0%	-7.9%	-1.8%
COc1cccc(C(=O)NCc2ccc3[nH]c(C)cc3c2)c1	-0.4%	39.8µM*	?	0.3%
CC(C)NC(=O)C1CCC(Cn2c(=O)c3sccc3n(CC(=O)Nc3ccccc3)c2=O)CC1 (centres undefined)	.	2.5%	.	.
CCCCN(C(=O)CSCC(=O)Nc1cccc(C)c1)c1c(N)n(CCCC)c(=O)[nH]c1=O	-0.7%	-1.4%	-24.9%	?
O=C(N/N=C/c1ccccc1Cl)C1CC1	-2.8%	-18.0%	0.8%	19.4%
O=C(CSc1nc2ccccc2n1CC(=O)Nc1ccc(F)cc1F)Nc1ccc(F)cc1	.	-20.4%	.	.
COc1ccc(C)cc1NC(=O)c1nnn(Cc2cccc(C(F)(F)F)c2)c1N	-7.1%	1.1%	-2.2%	13.1µM*
Fc1ccc2nc(N3CCCC3)sc2c1	2.3%	?	205.7%	199.5%
CCCC12CN3CC(CCC)(CN(C1)C3c1c[nH]c3ccccc13)C2=O (centres undefined)	.	5.6%	.	.
CSc1nc(Sc2ccc(Cl)cc2)c2ccccc2n1	5.1%	-26.7%	2.62µM*	4.65µM*
CN1CCN(C(=O)c2ccc(CS(=O)(=O)c3c(Cl)cccc3Cl)o2)CC1	?	-9.8%	1.2%	?
COC(=O)C1=CN(c2ccc(F)cc2)C=C(C(=O)OC)C1c1ccc([N+](=O)[O-])cc1	-0.8%	5.5%	7.38µM*	9.28µM*
COc1ccc(CN2CCNC(=O)C2CC(=O)N(C)Cc2nccs2)cc1OC (centres undefined)	-3.0%	?	-8.4%	9.28µM*
COc1cccc(CC(=O)Nc2cc(S(=O)(=O)N3CCOCC3)ccc2N2CCOCC2)c1	1.4%	9.4%	?	10.4µM*
O=C(CCc1ccccc1)Nc1ccc(S(=O)(=O)N2CCOCC2)cc1	0.7%	8.9%	?	9.1%
CCNC(=O)/C(C#N)=C/c1c(N2CCN(C)CC2)nc2c(C)cccn2c1=O	-4.2%	5.9%	11.5%	1.3%
SMILES	SARS PLP yeast	Sm TGR block	Pf growth 48h	Pf growth 96h
COC(=O)[C@@]12CCCCN1[C@H](c1ccc(-c3ccccc3)cc1)[C@H]1C(=O)N(C)C(=O)[C@H]12	-4.2%	-21.8%	-18.6%	1.1%
COc1ccc(CC(=O)NC2CC2)cc1OC	-0.2%	6.6%	0.0%	0.0%
C/C(=N\N=C1/NC(=O)C(C)S1)c1ccc([N+](=O)[O-])cc1 (centres undefined)	3.6%	-8.1%	3.6%	-29.9%
Cc1ccc2cccc(NC(=O)c3cccc4c(Br)cccc34)c2n1	.	2.7%	.	.
CCOC(=O)c1ccc(NC(=S)N2CCN(CCNC3=CC(=O)CC(C)(C)C3)CC2)cc1	4.3%	10.9%	0.0262µM*	-18.2%
CCOC(=O)[C@H]1[C@H]2COc3ccc(OC)cc3[C@@H]2N2C(=O)CN(Cc3ccc(C)cc3)C(=O)[C@@]12C	2.5%	-18.5%	10.4µM*	3.7µM*
CCc1ccc(NC(=O)C2CCCN2S(=O)(=O)c2ccc3c(c2)C(C)(C)C(=O)N3C)cc1 (centres undefined)	-6.4%	-5.5%	?	-10.4%
Cc1ccc(S(=O)(=O)N2CCC(C(=O)Nc3ccc(N4CCOCC4)cc3)CC2)cc1C	2.9%	1.2%	4.15µM*	?
